Screening data from PubChem BioAssay.
The list is a sample of the results.
VCAM1 TNFa pot: TNF alpha stimulated VCAM1 expression potentiation; AID 808; 0.19% of 93,000 active; activation, % at 2 µM; HUVEC TNFa-stimulated VCAM-1 immunofluorescence, high-content imaging; scaled per plate to unstimulated/TNFa-only wells;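 active = activation above the screen mean plus 3 SD, with well images confirming the hit on visual review, cut at about 28% in these data, passing the limit was not always enough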;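 note: signal is the number of cytoplasmic VCAM-1 stained grains per positive cell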
VCAM1 pot confirm: potentiators of TNFa-induced VCAM1 expression, confirmation, imaging, HUVEC, triplicate retest; activation, % at 2 µM; 230 tested, under 10 active; shares compounds with VCAM1 TNFa pot; HUVEC TNFa-stimulated VCAM-1 immunofluorescence imaging;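 active = activation above 30% in triplicate retests at 2 µM, then confirmed by visual review of the well images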;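 note: scaled per plate between unstimulated and TNFa-stimulated DMSO control wells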
Active calls of the source: *; ? = inconclusive.

SMILES	VCAM1 TNFa pot	others
NS(=O)(=O)c1ccc(CCNC(=O)C2CCCCC2)cc1	32.8*	VCAM1 pot confirm=-13.1
Cn1nc(-c2ccc(C(=O)N3CCN(c4ccccc4)CC3)cc2)c2ccccc2c1=O	10.5
O=C(C1CCCO1)N1CCN(c2ncccn2)CC1 (stereo unspecified)	6.1
CCCCOC(=O)Nc1nnc(CCOCC)s1	1.5
O=C(Nc1ccc2c(c1)CCC2)c1cnccn1	5.7
CCN(CCNC(=O)C1CCCN(S(=O)(=O)CC)C1)c1ccccc1 (stereo unspecified)	-7.7
Cc1ccc(S(=O)(=O)/N=C(\CSC(N)=O)Nc2ccccc2)cc1	-1.0
COc1ccc2oc(=O)c(C(=O)n3ccc(C)n3)cc2c1	0.4
CC(=O)Nc1ccc(C#Cc2ccc(NC(C)=O)cc2)cc1	-8.0
CCc1nnc(SCC(=O)N2CCCc3ccccc32)nc1CC	?	VCAM1 pot confirm=-22.0
Cc1cc(C)n(-c2ccc(C(=O)Oc3ccc4c(c3)OCO4)cc2)n1	22.9
O=S1(=O)CCC(S(=O)(=O)N2CCCCCC2)C1 (stereo unspecified)	-17.6
CCOC(=O)c1ccc(NC(=O)CSc2nnc(COc3ccccc3)n2C)cc1	10.9
CNCCCC12CCC(c3ccccc31)c1ccccc12	-1.2
CCOc1nc(-c2ccccc2)ccc1-c1noc(COC)n1	?	VCAM1 pot confirm=-9.9
CCOC(=O)c1csc(NC(=O)c2ccc(OC)c(OC)c2)n1	0.7
COc1cc(S(=O)(=O)N2CCC(C(N)=O)CC2)c(C)cc1C	-8.9
COc1ccc2c(C(=O)CN(C)C3CCCCC3)c[nH]c2c1	-7.4
CCOC(=O)CC(=O)CSc1ccc2nnc(-c3ccc(F)cc3)n2n1	-1.2
Cc1ccc(Cn2nnnc2CN2CCC(O)(c3ccc(F)cc3)CC2)cc1	5.9
COc1ccc(C(=O)NC(=S)N(Cc2ccccc2)Cc2ccccc2)cc1	4.4
O=C(c1cccc(C(F)(F)F)c1)N1CCCC1	15.2
CSc1nnc(-c2ccccc2)c(=O)[nH]1	0.4
Cc1ccc(S(=O)(=O)c2cc3c(=O)n4ccccc4nc3n(Cc3ccco3)c2=N)cc1	-19.9
COc1ccccc1N(CC(=O)NCCSc1ccccc1)S(C)(=O)=O	?	VCAM1 pot confirm=-1.4
SMILES	VCAM1 TNFa pot	others
COc1ccccc1NC(=O)C1=C(C)Nc2nc(CCCO)nn2C1c1cccnc1 (stereo unspecified)	24.6
COc1ccc(N2CCN(S(=O)(=O)c3ccc(C(=O)NC4CCCC4)cc3)CC2)cc1	-40.4
CCC1(C(=O)OC)NC(c2cccc(F)c2)C2C(=O)N(C)C(=O)C21 (stereo unspecified)	-12.1
CN(C(=O)C1CCOC1)c1nnc(-c2ccccn2)s1 (stereo unspecified)	-4.6
CCCC(=O)Nc1ccc(Oc2ccc(NC(=O)CCC)cc2)cc1	-0.6
Cc1ccc(S(=O)(=O)NC(C)C(=O)NC2CCCCCC2)cc1 (stereo unspecified)	16.7
CCc1ccc(C(=O)COC(=O)CNC(=O)c2ccc(N3C(=O)c4ccccc4C3=O)cc2)cc1	5.0
COc1cc(NC(=O)CN2C(=O)NC(C)(CC(C)C)C2=O)cc(OC)c1 (stereo unspecified)	-92.8
CCOC(=O)CSc1nc(C2CC2)cc(-c2ccc(F)cc2)c1C#N	-9.0
COCc1cc(Sc2ccc(Cl)cc2)nc(-c2ccccc2)n1	7.2
CCCNC(=O)NC(=O)CN1C(=O)NC(C)(c2ccc(C)cc2)C1=O (stereo unspecified)	-3.1
CCCNS(=O)(=O)c1ccc(NC(=O)c2ccccn2)cc1	-3.4
Cc1ccc(S(=O)(=O)N(C)c2ccc(C(=O)N3CCCCC3)cc2)cc1	5.7
CCOc1ccc(-c2nnn(CC(=O)c3ccc4c(c3)OCCO4)n2)cc1	84.5*	VCAM1 pot confirm=-19.9
OCCN1CCN(CC(O)COc2ccc3ccccc3c2)CC1 (stereo unspecified)	-24.1
C=CCn1c(SC(C)C(=O)NC2(C#N)CCCCC2)nnc1-c1ccc(OC)cc1 (stereo unspecified)	15.7
C=CCNc1sc(C(=O)c2ccccc2)c(N)c1C#N	-4.9
COc1cc(NC(=O)CSc2ccc3c(c2)OCCO3)cc(OC)c1OC	8.0
COc1cccc(-c2ccc(-c3noc(-c4cccs4)n3)c(OC)n2)c1	0.6
N#CC(C#N)=CC1=C2OC(c3ccccc3)=CC(c3ccccc3)=C2CCC1	-8.0
C=CCn1c(COc2ccc3c(c2)CCCC3)nnc1SCC(=O)Nc1cccc(SC)c1	2.6
Cc1ccc(S(=O)(=O)c2c(C)cc(C)nc2Oc2cccc(C(F)(F)F)c2)cc1	-6.2
O=C(NCc1cccs1)C1CCCN1S(=O)(=O)c1ccccc1F (stereo unspecified)	-3.4
O=C(CN1CCCCCC1)Nc1ccccc1F	2.7
CCCCSc1nnc(CCC)n1N	-9.2
SMILES	VCAM1 TNFa pot	others
O=C(CCCn1c(=S)[nH]c2cc3c(cc2c1=O)OCO3)N1CCN(c2ccccc2F)CC1	-7.9
C/C=C(\C)c1nnc(NC(=O)C(C)C)s1	18.0
CCCC(=O)Nc1nnc(-c2cccc(OCC)c2)s1	-4.6
C=CCc1ccc(OCc2ccc(C(=O)OC)o2)c(OC)c1	-0.5
CCOC(=O)N1CCC(NC(=O)c2ccc(OC)c(CN3CC(=O)N4CCCC4C3=O)c2)CC1 (stereo unspecified)	-22.5
O=C(NNC(=O)c1sccc1-n1cccc1)c1cccc(Cl)c1	-3.7
CCOC(=O)c1ccccc1NC(=O)CSc1nnc(COc2ccccc2C)n1C	4.4
CN1CCC(C2(O)c3ccccc3CSc3sccc32)CC1 (stereo unspecified)	7.7
O=C(NC1=NCCS1)c1ccc(-c2ccc(Cl)cc2)o1	-0.2
O=C(Nc1cccc(Cl)c1)C1CCCN(S(=O)(=O)c2cnc[nH]2)C1 (stereo unspecified)	7.6
COC(=O)C1=C(C)OC(N)=C(C#N)C1c1c(C)nn(-c2ccccc2)c1Cl (stereo unspecified)	14.5
CCN1CCN(Cc2nc(N)nc(Nc3ccc(C)c(C)c3)n2)CC1	1.2
Cc1nnc(NC(=O)CSc2nccn2C)s1	6.4
CC(C)(C)c1ccc(OCCON2C(=O)CCC2=O)c(Cl)c1	-0.5
CC(C)CNC(=S)NC(=O)c1ccc([N+](=O)[O-])cc1	-1.7
O=C(c1cccnc1)N1CCN(Cc2cccc(F)c2)CC1	-4.9
CCOC(=O)c1cnc(-n2nc(C)cc2C)nc1NCc1ccccc1	-91.8
CC(C)(C)Nc1nc(NCc2cccnc2)nc(N2CCOCC2)n1	-14.0
Cc1nc(CS(=O)c2ccc(Cl)cc2)cc(N2CCOCC2)n1 (stereo unspecified)	-1.8
COc1ccccc1-c1nnc2n1N=C(c1ccc(O)c(O)c1)CS2	-95.5
C=C(C)Cn1c(SCC(=O)O)nnc1-c1ccc(C(C)(C)C)cc1	5.8
COc1cccc(CNC(=O)c2ccc(S(=O)(=O)N3CCCC3)cc2)c1	79.5*	VCAM1 pot confirm=-17.3
N#Cc1cc2c(nc1SCC(=O)O)CCCC2	-9.5
CN(CP(=O)(O)CN(C)S(C)(=O)=O)S(C)(=O)=O	31.6*	VCAM1 pot confirm=-12.4
COc1ccc(CN(CC(=O)NCC2CCCO2)C(=O)CNS(=O)(=O)c2ccc(C)cc2)cc1 (stereo unspecified)	18.0
O=C(NC1CCCCC1)C1CCCN1S(=O)(=O)c1cccc2nsnc12 (stereo unspecified)	-1.2
CCOC(=O)Cn1nc(/C=C/c2ccc(C(C)C)cc2)ccc1=O	5.1
